PubChem BioAssay
Active and inactive are the calls of the source. Unless noted, no rule for the calls is given here.

Experiments:
[1] = system: XIP peptide (Xip251-270) binding; assay: XIP fragment 251-270 binding compounds – biochemical, small-molecule microarray, fluorescence 635/667 nm, 0.1 µg/mL protein, primary screen (AID 1182); conditions: fluorescent protein binding, 635 nm, higher = more signal, called active from +8 up or from −8 down
XIP peptide (Xip251-270) = assay: compounds binding XIP fragment 251-270 – biochemical, small-molecule microarray, fluorescence 635/667 nm, 0.5 µg/mL protein, primary screen (AID 1183); conditions: fluorescence 635 nm, higher = more signal
[2] = blood-stage malaria parasite viability loss – strain 3D7, DAPI fluorescence, 100 nL, primary screen (AID 1184);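 also: parasites grown inside human red blood cells in medium with human serum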; conditions: P. falciparum 3D7 growth, 3 d, higher = more signal
[3] = molecular target: Homeobox protein Hox-A13 (Mus musculus) (UniProt Q62424); assay: disruptors of Hoxa13 oligonucleotide interaction – biochemical, fluorescence polarization, labeled oligonucleotide, primary screen (AID 1185); conditions: Hoxa13:DNA binding, 15 min, higher = more signal, called active from +8 up or from −8 down
Homeobox protein Hox-A13 (Mus musculus), sequence (Q62424 whole entry, looked up): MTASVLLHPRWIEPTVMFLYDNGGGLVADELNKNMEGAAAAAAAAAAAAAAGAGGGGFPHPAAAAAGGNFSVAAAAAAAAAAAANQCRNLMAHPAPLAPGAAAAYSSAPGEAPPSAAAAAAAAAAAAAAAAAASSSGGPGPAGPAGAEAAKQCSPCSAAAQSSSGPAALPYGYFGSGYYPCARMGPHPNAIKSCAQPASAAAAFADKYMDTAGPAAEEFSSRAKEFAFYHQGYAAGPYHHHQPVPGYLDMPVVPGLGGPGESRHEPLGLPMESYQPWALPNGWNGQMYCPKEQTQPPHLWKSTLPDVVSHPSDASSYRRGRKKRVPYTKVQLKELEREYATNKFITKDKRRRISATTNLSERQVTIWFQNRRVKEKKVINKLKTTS

[4] = blockers of DNA damage checkpoint Chk1 activation – imaging, HeLa, hydroxyurea, phospho-Chk1 antibody, percent positive cells, primary screen (AID 1186); conditions: hydroxyurea-induced phospho-Chk1 immunofluorescence imaging, higher = more signal
[5] = blockers of DNA damage checkpoint Chk1 activation – imaging, HeLa, hydroxyurea, phospho-Chk1 nuclear intensity, primary screen (AID 1187); conditions: hydroxyurea-induced phospho-Chk1 immunofluorescence imaging, higher = more signal

| SMILES | composite z-score [1] | composite z-score (XIP peptide (Xip251-270)) | z-score [2] | z-score [3] | z-score [4] | z-score [5] |
| --- | --- | --- | --- | --- | --- | --- |
| CCCCC(CC)C(O)C1C=CC2C(=O)NC(=O)C2N1Nc1ccccn1 (stereo not given) | 0.327 (inactive) | 0.781 | 0.133 | -3.87 (inactive) | 0.0438 (inactive) | -0.119 (inactive) |
| CC(C)C[C@@H]1NC(=O)[C@@]23C(=O)N[C@@H](Cc4ccccc4)C2[C@H](C)[C@@]2(C)O[C@H]2C3/C=C/C/C=C\CNC(=O)[C@@H]2CCCN2C1=O (stereo not given in full) | -0.0982 (inactive) | -0.791 | 0.817 | -6.29 (inactive) | -0.118 (inactive) | 0.275 (inactive) |
| COc1ccc([Si](C)(C)[C@H]2[C@H](CCO)O[C@@]3(C(=O)N(Cc4cccc(N5CCOC5=O)c4)c4ccccc43)[C@@H]2C)cc1 | 0.154 (inactive) | 0.687 | -2.79 | -4.21 (inactive) | -1.12 (inactive) | -0.5 (inactive) |
| COCCOC(=O)N1C(=O)[C@@]2(c3cc(C#CCNC(N)=O)ccc31)[C@H](C(N)=O)[C@H]1C(=O)O[C@H](c3ccccc3)[C@H](c3ccccc3)N1[C@@H]2c1ccc(OCCO)cc1 | -0.0439 (inactive) | 0.549 | 0.101 | -2.08 (inactive) | 0.358 (inactive) | 0.489 (inactive) |
| CN(C)CCCC[C@@H]1NC(=O)[C@H]2C[C@@H](C(=O)NCCCCCCNC(=O)CS)[C@@H](c3ccc(O)cc3)N2C1=O | 1.44 (inactive) | 0.868 | 0.323 | -2.87 (inactive) | -0.346 (inactive) | 0.128 (inactive) |
| COCCCNC(=O)[C@@]1(Cc2ccccc2N=[N+]=[N-])N=C(c2ccc(OCCCO)cc2)O[C@H]1c1ccccc1CN=[N+]=[N-] | 0.401 (inactive) | 0.763 | -2.23 | 0.427 (inactive) | -0.314 (inactive) | 0.446 (inactive) |
| COc1ccccc1CN1C(=O)c2ccccc2[C@@H](C(=O)NCC(C)C)[C@@H]1c1ccc(CO)cc1 | 0.25 (inactive) | 0.791 | -1.24 | -1.48 (inactive) | 0.0947 (inactive) | 0.525 (inactive) |
| C=CCNC(=O)[C@H]1[C@@H]2C(=O)O[C@@H](c3ccccc3)[C@@H](c3ccccc3)N2[C@@H](c2ccc(OCCO)cc2)[C@]12C(=O)N(C(=O)OCCOC)c1ccc(C#CC3=CCCCC3)cc12 | 0.377 (inactive) | 0.799 | -2.22 | 2.62 (inactive) | -0.142 (inactive) | -0.108 (inactive) |
| COc1ccc(C(=O)Nc2ccc3c(c2)[C@]2(O[C@@H](CCO)[C@H]([Si](C)(C)c4ccc(OC)cc4)[C@H]2C)C(=O)N3Cc2ccccc2)cc1 | 0.439 (inactive) | 0.45 | -2.88 | -1.01 (inactive) | -0.583 (inactive) | -0.644 (inactive) |
| Cc1ccc(-c2cccc(=O)o2)cc1 | -0.0449 (inactive) | -0.776 | 0.842 | -1.28 (inactive) | 0.45 (inactive) | -0.203 (inactive) |
| CC1(C)[C@@H]2CC(C(O)C3C=CC4C(=O)N(c5ccccc5)C(=O)C4N3Nc3ccccc3F)=C[C@@H]1C2 (stereo not given in full) | 0.572 (inactive) | 0.458 | -0.59 | -2.4 (inactive) | 0.498 (inactive) | 0.749 (inactive) |
| CCOC(=O)C[C@H]1[C@H](OC(=O)c2ccccc2-c2ccccc2)[C@@H](NC(=O)c2ccccc2)c2cc(OCCCO)ccc2N1C(=O)Cc1ccc(OC)cc1 | -0.231 (inactive) | -0.73 | -0.375 | -2.77 (inactive) | 0.237 (inactive) | 0.356 (inactive) |
| CC(C)c1ccc(NN2C(C(O)c3ccccn3)C=CC3C(=O)N(c4ccccc4)C(=O)C32)cc1 (stereo not given) | 1.17 (inactive) | 0.69 | -0.723 | -4.86 (inactive) | 0.236 (inactive) | 0.375 (inactive) |
| [N-]=[N+]=Nc1ccccc1C[C@]1(C(=O)NCCN2CCOCC2)N=C(c2ccc(OCCCO)cc2)O[C@H]1c1ccccc1N=[N+]=[N-] | 1.24 (inactive) | 0.682 | -2.21 | -3.22 (inactive) | -1.3 (inactive) | -2.17 (inactive) |
| Cc1ccc(S[C@]2(C(=O)NCc3ccccc3)CC(=O)N(C3Cc4ccccc4C3)[C@@H]2c2ccc(CO)cc2I)cc1 | 1.77 (inactive) | 0.23 | 0.237 | -1.78 (inactive) | -0.424 (inactive) | -0.164 (inactive) |
| COCCOC(=O)N1C(=O)[C@@]2(c3cc(C#CCCO)ccc31)[C@H](c1ccc(OCCO)cc1)N1[C@H](c3ccccc3)[C@H](c3ccccc3)OC(=O)[C@H]1[C@@H]2C(=O)N1CCc2cc(OC)c(OC)cc2C1 | 0.311 (inactive) | 0.736 | -1.87 | 2.71 (inactive) | -0.209 (inactive) | 0.0256 (inactive) |
| C=CC[C@@]1(C(=O)NCC(O)CO)N=C(c2ccc(OCCCO)cc2)O[C@@H]1c1ccccc1 (stereo not given in full) | 2.6 (inactive) | 0.691 | -0.869 | -4.25 (inactive) | -0.379 (inactive) | -0.244 (inactive) |
| COc1ccc([Si](C)(C)[C@@H]2[C@@H](CCO)O[C@]3(C(=O)N(Cc4ccc(N5C(=O)c6ccccc6Oc6ccccc65)cc4)c4ccccc43)[C@H]2C)cc1 | 0.89 (inactive) | 0.294 | -2.77 | -1.06 (inactive) | -0.42 (inactive) | -0.394 (inactive) |
| COC(=O)[C@@]1(Cc2ccc(F)cc2)[C@@H]2[C@@H](CC(=O)[C@H]2CC(=O)C(=O)N2CCCC2)CN1C(=O)c1ccccc1 | 0.112 (inactive) | 0.663 | -1.44 | -2.66 (inactive) | 0.853 (inactive) | 1.01 (inactive) |
| COCCOC(=O)N1C(=O)[C@@]2(c3cc(C#CCCO)ccc31)[C@H](C(=O)NC[C@H](O)c1ccccc1)[C@H]1C(=O)O[C@H](c3ccccc3)[C@H](c3ccccc3)N1[C@@H]2c1ccccc1OCCO | 0.355 (inactive) | 0.564 | -0.89 | -2.38 (inactive) | 0.308 (inactive) | 0.431 (inactive) |
| O=C1NC(=O)C2C1C=CC(C(O)c1ccc3c(c1)OCO3)N2Nc1ccc(Cl)cc1Cl (stereo not given) | 2.16 (inactive) | 0.726 | 0.576 | -5.9 (inactive) | 0.629 (inactive) | 0.417 (inactive) |
| C[N+](C)(C)CCCCCCNC(=O)[C@@H]1C[C@@H]2C(=O)NCC(=O)N2[C@@H]1c1ccc(O)cc1 | 0.842 (inactive) | 0.87 | 0.627 | -1.98 (inactive) | 1.34 (inactive) | 0.992 (inactive) |
| COC(=O)[C@@]1(Cc2ccccc2)[C@H]2c3cc(C(=O)N(C)C)n(Cc4ccc(O)c(OC)c4)c3C[C@H]2CN1C(=O)c1ccccc1 | 0.332 (inactive) | 0.664 | -1.55 | -5.2 (inactive) | 0.197 (inactive) | -0.0257 (inactive) |
| [N-]=[N+]=Nc1ccccc1[C@@H]1OC(c2ccc(OCCCO)cc2)=N[C@]1(CCS(=O)(=O)c1ccccc1)C(=O)NCc1ccccc1 | 1.44 (inactive) | 0.629 | -2.27 | -1.05 (inactive) | -0.228 (inactive) | -0.184 (inactive) |
| O=C(C=C(CC(O)c1cccc(Cl)c1)OCCF)OCCF (stereo not given) | 0.0562 (inactive) | -1.21 | 0.186 | -1.34 (inactive) | -0.608 (inactive) | -0.48 (inactive) |
